The text below walks through data of PubChem BioAssay (NCATS).

Several values for one entry are separate records, joined by “and”; a condition that tells them apart may be missing. Equal values may be shown once. Records with an inconclusive call do not appear. The source holds several records for some structures; these can differ, active in one and inactive in another. Unmarked numbers belong to inactive results. Activity calls are given as the source filed them. The call rests on the fitted dose curve; in most records, active means well fitted inhibition curve with a large enough effect; inconclusive means small, poorly fitted or top-dose-only effect; inactive means flat fitted curve, though single readings scatter.

For one experiment, the system named is CRL-7250. Put plainly: Cytotoxic Profiling of Annotated Libraries Using Quantitative High-Throughput Screening (AID 1296008). Further: potency means the concentration at half of the fitted maximal effect. On max response: on the % scale 0 is the no-effect control and ±100 the full control effect. The conditions noted are these: Five cell lines viability, CellTiter-Glo ATP luminescence, 48-72 h; max response: active compounds read low. A digest of the protocol:
(§1)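 Cells exposed to compounds for 48 or 72 hr at 37 degrees Celsius. Viability read as ATP-coupled luminescence with CellTiter-Glo after 10 min at room temperature.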
(Cellular ATP, detected with luciferase, serves as a proxy for viable cell number.)

In experiment [1] the test system is HaCat. The description is as above. The conditions noted are these: Five cell lines viability, CellTiter-Glo ATP luminescence, 48-72 h; max response: active compounds read low. A digest of the protocol: as §1
The next experiment deals with KB-3-1. The experiment is described as above. The conditions noted are these: Five cell lines viability, CellTiter-Glo ATP luminescence, 48-72 h; max response: active compounds read low. Put shortly: as §1
Another experiment deals with NIH3T3. Described as above. The conditions noted are these: Five cell lines viability, CellTiter-Glo ATP luminescence, 48-72 h; max response: active compounds read low. A digest of the protocol: as §1
For a further experiment, the system named is HEK293. The experiment is described as above. The following applies: Five cell lines viability, CellTiter-Glo ATP luminescence, 48-72 h; max response: active compounds read low. A digest of the protocol:
as §1

Experiment [2] concerns HACAT. Put plainly: qHTS assay to identify novel small-molecules to repurpose for Merkel cell carcinoma treatment (AID 1296009). The following applies: MCC and control cell lines, CellTiter-Glo viability, 72 h; at 44.8 µM (top of the series) unless noted. Put shortly:
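Dose-response viability screen; 72 hr exposure at 37 degree celsius; CellTiter-Glo added, 10 min room temperature, luminescence read; RLUs scaled between no-cell and DMSO wells.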
Further: nearly all actives have a fitted effect of over 60% in size.

Regarding `Cc1cc(C(=O)NOCCO)c(Nc2ccc(I)cc2F)n(C)c1=O`, in the experiment on CRL-7250, the Potency was 743 nM (active). Further, the values for the max response in the experiment on HaCat [1] and with KB-3-1 were -66.6% and -2.94%, respectively.
Regarding `C[C@@H]1[C@H](C)CC[C@]2(C(=O)O)CC[C@]3(C)C(=CC[C@@H]4[C@@]5(C)C[C@@H](O)[C@H](O)[C@@](C)(CO)[C@H]5CC[C@]43C)[C@@H]12`, the max response in the experiment on CRL-7250 was -10.9%; in the experiment on HaCat [1], 2.03%. Further, the compound was called inactive in the experiment on KB-3-1 and in the experiment with NIH3T3.
As to `Cn1c(Nc2ccc(C(F)(F)F)cc2)nc2cc(Oc3ccnc(-c4ncc(C(F)(F)F)[nH]4)c3)ccc21`, the Potency is 372 nM (active) in the experiment on CRL-7250, 26400 nM (active) in the experiment with HEK293 and 11.8 µM (active) in the experiment with KB-3-1.
In the case of `NS(=O)(=O)OC[C@@H]1C[C@@H](n2ccc3c(N[C@H]4CCc5ccccc54)ncnc32)C[C@H]1O`, the Potency was 2640 nM (active) in the experiment on CRL-7250 and 526 nM (active) in the experiment on HEK293. Besides, the max response with NIH3T3 was -27.1%.
`CCc1c(O)cc(O)c(C(=O)c2ccc(OCCN3CCOCC3)c(OC)c2)c1CC(=O)N(CCOC)CCOC`: the Potency was 1320 nM (active) in the experiment with CRL-7250, 833 nM (active) with HEK293 and 11.8 µM (active) in the experiment with NIH3T3.
As to `O=C1NC(=O)C(=Cc2ccc3nccc(-c4ccncc4)c3c2)S1`, the Potency in the experiment with CRL-7250 is 52.6 nM (active); in the experiment with HEK293 it was 74.3 nM (active); in the experiment with KB-3-1 it was 0.148 µM (active); in the experiment with NIH3T3, 0.209 µM (active).
On to `CN(C)CC(=O)N1CCC(c2ccc(NC(=O)c3ncc(C#N)[nH]3)c(C3=CCCCC3)c2)CC1`, for which the result in the experiment with CRL-7250, in the experiment with HaCat [1] and in the experiment with HACAT [2] was inactive. The max response with HaCat [1] is 3.1%; in the experiment with KB-3-1, 3.44% and -16.9%; in the experiment on NIH3T3 it was 0.938%. In the experiment on NIH3T3, the Potency was 0.92 µM (active).
Consider `CC(C)c1cc(C(C)C)c(CC(=O)NS(=O)(=O)Oc2c(C(C)C)cccc2C(C)C)c(C(C)C)c1`, for which the max response with CRL-7250 is 4.74% and 1.75%; in the experiment on HaCat [1], 0.698% and -52.4%; with KB-3-1, 0.649%.
In the case of `O=C(O)C(=O)Nc1cccc(C2=NN=N[N]2)c1`, the compound was called inactive with CRL-7250. Also, the max response was -4.6% with HaCat [1], 7.57% in the experiment with KB-3-1 and -1.86% in the experiment with NIH3T3.
With `CC[C@H](CC[C@@H](C)[C@H]1CC[C@H]2[C@@H]3CC=C4C[C@@H](O)CC[C@]4(C)[C@@H]3CC[C@]12C)C(C)C`, the max response is -0.624% with CRL-7250, 4.34% in the experiment with HaCat [1], -7.92% in the experiment on KB-3-1 and 4.37% with NIH3T3.
As to `C[C@H](NC(=O)C(C#N)=Cc1cccc(Br)n1)c1ccccc1`, the Potency in the experiment on CRL-7250 was 5260 nM (active); with HaCat [1] it was 10500 nM (active); in the experiment on KB-3-1, 4.69 µM (active); in the experiment with NIH3T3 it was 9.35 µM (active).
The corresponding values for `C=CCNc1c(O)cc2c(O)c1C[C@@H](C)C[C@H](OC)[C@@H](O)[C@@H](C)C=C(C)[C@H](OC(N)=O)[C@@H](OC)C=CC=C(C)C(=O)N2` are 37.2 nM (active), 372 nM (active), 0.0935 µM (active) and 0.59 µM (active).
As to `O=C1CSC(=O)N1C(CCc1ccncc1)COc1ccc(-c2cccc([N+](=O)[O-])c2)cc1` (stereo unspecified), the max response is -33.8% in the experiment on CRL-7250, -30.8% with HaCat [1], -6.99% in the experiment on KB-3-1 and -3.92% in the experiment on NIH3T3.
For `O=C1c2cccc(O)c2C(=O)c2c(O)cc(CO)cc21`, the max response in the experiment on CRL-7250 was -9.37%; in the experiment on HaCat [1], -18.1%; with KB-3-1 it was -6.13%; with NIH3T3, -5.61%.
As for `CC(C(C)N1CC(=O)NC(=O)C1)N1CC(=O)NC(=O)C1` (stereo unspecified), the compound was classed as inactive in the experiment on CRL-7250. Besides, in the experiment on HEK293, the Potency is 1660 nM (active). The max response in the experiment on KB-3-1 was -3.89%.
Turning to `C#Cc1cccc(Nc2ncnc3cc(OCCOC)c(OCCO)cc23)c1`, the results for the Potency in the experiment with CRL-7250, in the experiment on HEK293 and with NIH3T3 were 14800 nM (active), 16600 nM (active) and 20.9 µM (active), respectively.
Regarding `COc1ccc(S(=O)(=O)Nc2cccnc2Nc2ccc(O)cc2)cc1`, the Potency in the experiment with CRL-7250 is 3660 nM (active); in the experiment on HaCat [1], 20900 nM (active); in the experiment with KB-3-1, 332 nM (active) and 820 nM (active). Moreover, the max response with HaCat [1] was -5.46%.
As to `CCNC(=O)c1cc2c(-c3cc(OCCN4CCCC4)c(Cl)cc3Cl)nc(N)nc2s1`, the Potency in the experiment on CRL-7250 was 4690 nM (active); in the experiment with HEK293 it was 418 nM (active); in the experiment with NIH3T3, 2.35 µM (active).
With `N=c1ccn2c(n1)O[C@H]1[C@@H](O)[C@@H](CO)O[C@H]12`, the figures for the max response in the experiment on CRL-7250 and in the experiment with KB-3-1 were -13.3% and -23.9%, respectively. Moreover, the Potency with HEK293 is 4180 nM (active); in the experiment with NIH3T3 it was 3.32 µM (active).
Turning to `O=C(Nc1nnc(-c2ccco2)o1)c1cc(-c2ccccc2)nc2ccccc12`, the Potency in the experiment with CRL-7250 was 16600 nM (active). The max response in the experiment with HaCat [1] was -46%.
Regarding `OCc1ccccc1O[C@@H]1O[C@H](CO)[C@H](O)[C@H](O)[C@H]1O`, the max response is -20.8% in the experiment with CRL-7250 and -10.2% in the experiment on HaCat [1]. The compound was classed as inactive in the experiment on KB-3-1 and in the experiment with NIH3T3.
As to `CC(=O)SCC(Cc1ccccc1)C(=O)NCC(=O)OCc1ccccc1` (stereo unspecified), the results for the max response in the experiment with CRL-7250, in the experiment on KB-3-1 and with NIH3T3 were -7.71%, 3.33% and -4.22%, respectively. Besides, the call in the experiment with HaCat [1] and in the experiment with HACAT [2] was inactive.
Take `CS(=O)(=O)N1CCc2c(-c3cnc(N)nc3)nc(N3CCOCC3)nc21`: the Potency with CRL-7250 was 935 nM (active); in the experiment on HaCat [1] it was 1160 nM (active); in the experiment with KB-3-1 it was 4.61 µM (active); in the experiment on NIH3T3 it was 743 nM (active) and 1.84 µM (active).
